Test results published in PubChem BioAssay (NCATS).
Inconclusive results are not listed. Where a call stands in place of a potency, no number is given. The source made the active and inactive calls. Calls come from the whole dose curve; as a rule, active = well fitted curve in the direction sought with a large enough effect; inconclusive = small, poorly fitted or top-dose-only effect, or another doubt; inactive = no such curve, though single readings can be large; an effect the other way counts as inactive or inconclusive. Residues, ends and D or L forms follow the SMILES beside them. *: point of attachment. Cbz = O=C(OCc1ccccc1)*

How the values were obtained:
[1] = qHTS to identify inhibitors of the type 1 interferon - major histocompatibility complex class I in skeletal muscle: primary screen against the NCATS LOPAC collection (AID 1347405);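 note: lytic HiBiT luminescence reporting HLA-B protein level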; note: potency is the fitted concentration of half-maximal effect
Procedure, shortened: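 CRISPR-engineered immortalized human myoblasts (C25cl48) with HiBiT fused to endogenous HLA-B*08:01, stimulated with 4 ng/ml IFN-beta. LOPAC compounds tested as a 7-point 1:4.3 titration (top 46 uM final), 24 h at 37 C; lytic HiBiT luminescence read.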

[2] = qHTS for inhibitors of adenylyl cyclases using a fission yeast platform: a pilot screen against the NCATS LOPAC library (AID 1347410)
Procedure, shortened: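 Fission yeast qHTS: CHP2027 cells (AC9-GNAS-PDE4D2, fbp1-GFP), 5x10^6 cells/mL working density, EMM + His/Lys/Ura; LOPAC at up to 57 µM final; 18 h dark, 30C; GFP by laser cytometry. DPI positive control, DMSO vehicle.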

[3] = Validation qHTS assay for inhibitors of Activation Induced Cytidine Deaminase (AID): UDG Counterscreen signal (AID 1347427)
Procedure, shortened: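 Counterscreen read of UDG activity (2 U/mL, 4/3x) in the FRET deamination format with AID (1 uM, 4/3x), DJC20/DJC23 substrates (250 nM, 4x), 4 h at room temperature. NaOH stop, fluorescence at 560 ex/665 em.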

| SMILES | Potency [1] | outcome [2] | Potency [3] |
| --- | --- | --- | --- |
| N[C@H](C(=O)O)c1cc(O)cc(O)c1 | inactive | inactive | inactive |
| O=C(O)C1=CCNCC1 | inactive | inactive | inactive |
| CCSC(=N)N | inactive | inactive | inactive |
| Oc1cc(O)c2c(c1)O[C@H](c1ccc(O)c(O)c1)[C@@H](O)C2 | inactive | inactive | inactive |
| CC(C)(C)NCC(O)COc1cccc2[nH]c(=O)[nH]c12 (stereo not given) | inactive | inactive | inactive |
| COc1ccc2c(c1)c(CC(=O)O)c(C)n2C(=O)c1ccccc1 | inactive | inactive | inactive |
| CCc1ccc2c(-c3cccc(Cl)c3)nc(=O)n(CC)c2n1 | inactive | inactive | inactive |
| c1ccc(C(NCc2cccnc2)(c2ccccc2)c2ccccc2)cc1 | inactive | inactive | inactive |
| Nc1nc2c(nc(Br)n2C2OC3COP(=O)(O)O[C@@H]3C2O)c(=O)[nH]1 (stereo not given in full) | inactive | inactive | inactive |
| NCCC1CCCC(CCN)N1 (stereo not given) | inactive | inactive | inactive |
| C/C(=C\c1ccc(C(=O)O)cc1)c1ccc2c(c1)C(C)(C)CCC2(C)C | inactive | inactive | inactive |
| N[C@H](C(=O)O)[C@H](Cc1ccccc1)C(=O)O | inactive | inactive | inactive |
| CCCCS(=N)(=O)CC[C@H](N)C(=O)O (stereo not given in full) | inactive | inactive | inactive |
| Cn1cc(C(=O)OCC2CCN(CCNS(C)(=O)=O)CC2)c2ccccc21 | inactive | inactive | inactive |
| COc1ccc(NC(=O)c2ccc(-c3ccc(-c4noc(C)n4)cc3C)cc2)cc1N1CCN(C)CC1 | 25.1 µM (active) | inactive | inactive |
| Cn1cc(C(F)(F)F)nc1-c1ccc(OCC(O)CNCCOc2ccc(O)c(C(N)=O)c2)cc1 (stereo not given) | inactive | inactive | inactive |
| CC(C)[C@H](NC(=O)OCc1ccccc1)C(=O)N[C@H](C=O)Cc1ccccc1 (Cbz-Val-Phe-aldehyde) | inactive | inactive | inactive |
| N[C@@H](Cc1ccc(O)c(I)c1)C(=O)O | inactive | inactive | inactive |
| CN(C)C(=O)/N=N/C(=O)N(C)C | inactive | inactive | inactive |
| Cn1c(=O)c2c(nc(/C=C/c3cccc(Cl)c3)n2C)n(C)c1=O | inactive | inactive | inactive |
| CN1Cc2sccc2C(c2ccc(O)c(O)c2)C1 (stereo not given) | inactive | inactive | inactive |
| CC1=C(C(=O)O)N2C(=O)[C@@H](NC(=O)C(N)C3=CCC=CC3)[C@H]2SC1 (stereo not given in full) | inactive | inactive | inactive |
| Nn1nnc2ccccc21 | inactive | inactive | inactive |

| SMILES | Potency [1] | outcome [2] | Potency [3] |
| --- | --- | --- | --- |
| O=C(c1ccc2c(c1)OCCO2)N1CCCCC1 | inactive | inactive | inactive |
| NC1(C(=O)O)CC1 | inactive | inactive | inactive |
| Nc1nc2c(cnn2CCc2ccccc2)c2nc(-c3ccco3)nn12 | inactive | inactive | inactive |
| COc1ccc(CCn2nnnc2C2(c3ccc(C)cc3)CC2)cc1 | inactive | inactive | inactive |
| Nc1ncnc2c1nc(Sc1ccc(Cl)cc1)n2[C@H]1OC2COP(=O)(O)O[C@@H]2C1O (stereo not given in full) | inactive | inactive | inactive |
| CCCCCCCCCC[Si](C)(C)CCC(=O)NC(Cc1ccc(C)cc1)c1ccccc1 (stereo not given) | inactive | inactive | inactive |
| N[C@@H](CCC(=O)N[C@H](CSN=O)C(=O)NCC(=O)O)C(=O)O | inactive | inactive | inactive |
| O=c1onc2n1-c1cc(Br)ccc1OC2 | inactive | inactive | inactive |
| Cc1nc(N=Nc2cc(S(=O)(=O)O)c3cc([N+](=O)[O-])cc(S(=O)(=O)O)c3c2)c(COP(=O)(O)O)c(C=O)c1O | 15.8 µM (active) | inactive | inactive |
| CSC(N)=NCCC[C@H](N)C(=O)O | inactive | inactive | inactive |
| Cn1c(=O)c2[nH]c(-c3ccc(S(=O)(=O)O)cc3)nc2n(C)c1=O | inactive | inactive | inactive |
| CCN(CC)CCOC(=O)c1cc(Cl)c(N)cc1OC | inactive | inactive | inactive |
| CN[C@H](CC(=O)O)C(=O)O | inactive | inactive | inactive |
| Cc1ccc2c(c1)C(N1CCN(C)CC1)=Nc1cccnc1N2 | inactive | inactive | inactive |
| Nc1ccc2c3c(cccc13)C(=O)NC2=O | inactive | inactive | inactive |
| CCCCCCCCCCC/C=C\C(C)(C)/C=C\CCCC(=O)O | inactive | inactive | inactive |
| Fc1ccc(CN(C2=NCCN2)c2c(Cl)cccc2Cl)cc1 | inactive | inactive | inactive |
| N[C@@H](Cc1ccc(F)cc1)C(=O)O | inactive | inactive | inactive |
| CCCCCCCCCCCCCCSCC(=O)O | inactive | inactive | inactive |
| O=C1Cc2c([nH]c3ccc(Br)cc23)-c2ccccc2N1 | 12.6 µM (active) | inactive | inactive |
| NC[C@@H]1O[C@H](c2ccccc2)Cc2c1ccc(O)c2O | inactive | inactive | inactive |
| NC1C=CC=C(C(=O)O)C1 (stereo not given) | inactive | inactive | inactive |
